# Data: publication PMC5540273 (PLoS ONE, 2017)
# Legend:
# Conditions in all cases: concentration: 1 μM, replicates: in singlicate; n = 1
# [1] = system: RPS6KA5(Kin.Dom.2-C-terminal)
# [2] = system: T1, RSK1(Kin.Dom.1-N-terminal)
# T1 construct: gene RPS6KA1
# [3] = system: T2, RSK1(Kin.Dom.2-C-terminal)
# T2 construct: gene RPS6KA1
# [4] = system: T3, RSK2(Kin.Dom.1-N-terminal)
# T3 construct: gene RPS6KA3
# [5] = system: T4, RSK2(Kin.Dom.2-C-terminal)
# T4 construct: gene RPS6KA3
# [6] = system: T5, RSK3(Kin.Dom.1-N-terminal)
# T5 construct: gene RPS6KA2
# [7] = system: T6, RSK3(Kin.Dom.2-C-terminal)
# T6 construct: gene RPS6KA2
# [8] = system: T7, RSK4(Kin.Dom.1-N-terminal)
# T7 construct: gene RPS6KA6
# [9] = system: T8, RSK4(Kin.Dom.2-C-terminal)
# T8 construct: gene RPS6KA6
# S6K1 = system: S6K1
# 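Further: KINOMEscan kinase panel screen.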
SMILES,%Inh [1] [%],%Inh [2] [%],%Inh [3] [%],%Inh [4] [%],%Inh [5] [%],%Inh [6] [%],%Inh [7] [%],%Inh [8] [%],%Inh [9] [%],%Inh (S6K1) [%]
Cn1ccc2ncnc(Nc3ccc(Oc4cccc(Cl)c4)c(Cl)c3)c21,11,13,0,20,0,19,10,29,14,0
NC(=O)c1sc(-n2cnc3ccccc32)cc1OCc1ccccc1F [GSK1024306],0,0,32,9,31,0,0,0,82,0
CC(C)(C)c1ccc(-n2cnc3c(N)ncnc32)cc1 [SKF-97263],0,0,16,0,28,8,0,15,0,10
Fc1ccc(Nc2nccc(-c3c(-c4ccc(Cl)cc4)nn4ncccc34)n2)cc1F [GW829058],18,27,10,31,42,6,0,30,0,4
Cl.Cl.c1ccc(-c2cc3ccncc3cc2OC2CCNCC2)cc1 [GSK1122999],8,22,21,9,55,0,6,0,30,7
Cc1ccc(NC(=O)c2cccc(C#N)c2)cc1-c1ccc(C(=O)Nc2ccncc2)cc1 [GSK1398463],1,24,0,0,6,9,0,0,1,11
OCCOCCn1ccc2ncnc(Nc3ccc(Oc4cccc(Cl)c4)c(Cl)c3)c21,0,0,0,0,0,3,4,0,2,0
CC(=O)Nc1n[nH]c2ncc(-c3ccccc3)cc12 [SB-548492],0,1,100,20,0,41,0,36,12,50
Cn1cc(-c2ccc3c(c2)CCN3C(=O)Cc2cccc(C(F)(F)F)c2)c2c(N)ncnc21 [GSK2606414],0,0,2,18,0,0,0,0,12,4
CN1c2ccc(-c3ccc(C(=O)NCCO)cc3)cc2-c2[nH]ncc2S1(=O)=O,14,0,26,12,41,0,35,3,27,33
O=C(NCCCN1CCCC1=O)c1cnc(NCc2cc(Cl)ccc2Cl)nc1NC1CCNCC1,0,100,5,0,0,39,8,0,17,26
Fc1cccc(COc2ccc(Nc3ncnc4sc(-c5ccc[nH]5)cc34)cc2Cl)c1 [GW707818],20,25,8,0,0,0,5,0,5,0
O=C(CCO)NCCn1ccc2ncnc(Nc3ccc(Oc4cccc(C(F)(F)F)c4)c(Cl)c3)c21,0,0,0,0,0,3,4,0,0,0
COc1ccc(-c2oc3ncnc(N)c3c2-c2ccc(OC)cc2)cc1 [SB-589132],0,29,30,9,30,5,0,0,69,16
CC(C)(C)OC(=O)NC1CCCN(c2cc(-c3ccc4c(N)n[nH]c4c3)nc(N)n2)C1 (stereo not shown) [GSK2286096],0,26,0,27,100,0,0,36,23,2
COc1ccc(NC(=O)Nc2ccc(C)c(-c3ccc(C(=O)Nc4ccncc4)cc3)c2)cc1 [GSK1398475],0,16,3,0,0,0,0,0,22,0
Fc1ccc(-c2ncn(CCCNCc3ccccc3)c2-c2ccncc2)cc1,7,0,22,0,22,16,21,0,31,19

SMILES,%Inh [1] [%],%Inh [2] [%],%Inh [3] [%],%Inh [4] [%],%Inh [5] [%],%Inh [6] [%],%Inh [7] [%],%Inh [8] [%],%Inh [9] [%],%Inh (S6K1) [%]
O=C(c1ccc(-c2cc(-c3c[nH]nc3-c3ccccn3)ccn2)cc1)N1CCCC1 [GW792479],11,4,0,14,39,0,12,0,19,7
Cl.c1ccc(Cn2ccc3cc(Nc4ncnc5ccccc45)ccc32)cc1 [GW275568],39,41,23,0,34,2,4,0,26,0
Clc1cccc(-c2nc(Nc3ccncc3)c3ccccc3n2)c1 [GW873004],16,0,10,49,40,0,2,0,24,0
CN1CCC(n2cnc(-c3ccc(F)cc3)c2-c2ccnc(NC3CCNCC3)n2)CC1 [SB-229482],0,17,23,9,43,18,30,0,51,25
Fc1cccc(COc2ccc(Nc3ncnc4nn5ccccc5c34)cc2Cl)c1 [GW689066],0,4,0,0,0,0,0,0,0,0
Cc1cc(N2CCC(NS(=O)(=O)c3ccc(F)cc3)CC2)nc(Nc2cccc(C#N)c2)n1.O=C(O)C(F)(F)F [GSK1653537],0,7,0,3,20,18,0,62,10,0
CCn1c(-c2ccncc2)nc2cnccc21 [SB-735216],0,19,16,19,34,8,40,14,39,32
Nc1nc(-c2ccc3c(N)n[nH]c3c2)cc(N2CCCCC2)n1 [GSK2228768],0,0,0,0,0,15,0,0,0,0
O=C(Nc1ccccc1F)NC1CCN(c2ccnc(Nc3ccc(F)cc3)n2)C1 (stereo not shown) [GSK1379722],19,8,0,14,28,13,0,0,0,11
Cc1cccc(-c2nc(Nc3ccc4[nH]nnc4c3)c3ccccc3n2)n1 [GW867587],0,0,16,12,0,0,12,0,0,0
N#Cc1ccc(Oc2ccc(Nc3ncnc4cc[nH]c34)cc2Cl)cc1,0,20,17,19,0,9,23,16,32,10
CCC(CC)(CC)n1cnc2c(N)ncnc21 [SKF-97620],4,0,34,41,10,0,22,40,2,16
O=C(Nc1ccccc1)Nc1ccc(Oc2ccc3nccn3n2)cc1,19,5,0,0,0,6,0,0,0,0
CSc1ccc(NC2=C(c3ccccc3Cl)C(=O)NC2=O)cc1 [SB-342411],1,6,15,0,0,1,0,0,0,1
FC(F)(F)c1cc(Nc2nccc(-c3c(-c4ccc(Cl)cc4)nn4ncccc34)n2)ccc1Cl [GW829351],0,0,28,11,0,0,0,0,45,0
COc1cc2ncnc(Nc3ccc(OCc4ccccc4Br)c(Cl)c3)c2cc1OC.Cl [GI261590],0,32,0,0,3,100,0,0,0,11
CC(C)N1CCC(n2cnc(-c3ccc(F)cc3)c2-c2ccnc(N)n2)CC1 [SB-223132],0,0,56,3,29,12,4,0,66,0
